Screening data deposited in PubChem by National Center for Advancing Translational Sciences (NCATS).
Hits are enriched below; roughly 11% of the tested compounds scored in any of these assays.
JMJD2A Tudor = inhibitors of human JMJD2A Tudor domain | O75164 | AlphaScreen JMJD2A-Tudor / H3K4me3 peptide binding | Potency, µM (doses to about 114 µM), actives largely listed as inhibitors | hit rate 4.4% among 390,000 | AID 504339; further: nearly all actives have a fitted effect of over 50% in size
Target sequence (O75164 whole entry, looked up, the tested form may be a part): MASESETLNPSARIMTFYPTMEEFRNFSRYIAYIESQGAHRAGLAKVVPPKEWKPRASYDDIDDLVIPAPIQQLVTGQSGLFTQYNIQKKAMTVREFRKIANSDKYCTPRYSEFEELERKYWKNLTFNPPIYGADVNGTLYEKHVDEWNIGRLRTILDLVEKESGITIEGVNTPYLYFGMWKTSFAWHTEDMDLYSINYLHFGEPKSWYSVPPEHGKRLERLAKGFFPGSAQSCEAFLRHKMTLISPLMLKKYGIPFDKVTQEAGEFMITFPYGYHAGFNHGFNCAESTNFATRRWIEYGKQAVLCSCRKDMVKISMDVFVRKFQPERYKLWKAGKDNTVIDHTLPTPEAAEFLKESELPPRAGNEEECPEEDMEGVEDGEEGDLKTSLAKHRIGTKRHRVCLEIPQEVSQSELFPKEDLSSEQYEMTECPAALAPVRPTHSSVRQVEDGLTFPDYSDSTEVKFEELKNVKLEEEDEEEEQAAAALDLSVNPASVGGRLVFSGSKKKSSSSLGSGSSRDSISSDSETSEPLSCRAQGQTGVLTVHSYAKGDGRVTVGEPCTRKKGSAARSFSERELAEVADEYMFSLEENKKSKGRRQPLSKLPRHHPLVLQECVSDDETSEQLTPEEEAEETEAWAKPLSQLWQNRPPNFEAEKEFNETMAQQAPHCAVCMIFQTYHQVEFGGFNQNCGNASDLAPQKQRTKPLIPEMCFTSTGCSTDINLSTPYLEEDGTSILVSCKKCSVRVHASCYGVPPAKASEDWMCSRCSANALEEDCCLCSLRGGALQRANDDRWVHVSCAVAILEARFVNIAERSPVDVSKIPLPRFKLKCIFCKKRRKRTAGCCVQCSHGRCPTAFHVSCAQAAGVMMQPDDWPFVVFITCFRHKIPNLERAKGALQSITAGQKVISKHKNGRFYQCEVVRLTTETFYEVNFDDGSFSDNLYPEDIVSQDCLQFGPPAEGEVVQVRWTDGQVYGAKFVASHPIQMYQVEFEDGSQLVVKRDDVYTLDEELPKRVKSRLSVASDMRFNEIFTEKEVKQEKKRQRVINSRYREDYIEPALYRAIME
G9a block = blocks human histone lysine methyltransferase G9a; Q96KQ7; G9a H3K9 monomethylation, AlphaScreen, 2 h; Potency, µM (series often up to 102 µM), actives largely listed as inhibitors; hit rate 8.8% among 350,000; AID 504332; further: nearly all actives have a fitted effect of over 75% in size
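Quantitative HTS format: methyltransferase activity on a biotin-tagged H3K9 peptide is measured by AlphaScreen, using a rabbit anti-monomethyl-H3K9 antibody with streptavidin donor and anti-IgG acceptor beads. Final levels are 20 nM enzyme, 500 nM peptide, 20 uM SAM; 2 h RT.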
PI5P4Ka inh = blocks human PI5P4K alpha kinase activity; P48426; PI5P4Kalpha enzyme, ADP-Glo luminescence, 60 min; active compounds read low; max response, %; hit rate 1.2% among 330,000; AID 652105; active means max response of -50% or lower; inconclusive means between -30% and -50%; inactive means -30% or higher; further: value at the top dose of about 77 µM
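ADP-Glo luminescence end-point read after a 60 min room-temperature kinase reaction of PI5P4Kalpha plus substrate, initiated with ATP at 5 microM final. Buffer: 0.038 M HEPES pH 7.4, EGTA, 0.1% CHAPS, 5% DMSO.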
L3MBTL1 block = inhibitors of human L3MBTL1; AlphaScreen L3MBTL1–H3K9me1 peptide binding; Q9Y468; Potency, µM (doses to about 57.1 µM), hits mostly inhibitors; hit rate 0.66% among 230,000; further: nearly all actives have a fitted effect of over 60% in size
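L3MBTL1 (50 nM) pre-complexed 30 min with biotinylated H3(1-15)K9me1 peptide (75 nM), then compounds added for 30 min at room temperature; AlphaScreen streptavidin donor/nickel chelate acceptor beads (10 ug/mL final) read after 30 min dark incubation.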
BAZ2B inh = blocks human BAZ2B. AlphaScreen BAZ2B-H3K14Ac peptide displacement. Potency, µM (series often up to 114 µM), usual class: inhibitors. AID 504333. Q9UIF8. hit rate 4.4% among 360,000; further: nearly all actives have a fitted effect of over 60% in size
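Compounds, titrated to a top concentration of 110 uM, were incubated 30 min at room temperature with preformed BAZ2B/acetyl-K14 H3 peptide complex (50 nM each). Proximity signal was measured by AlphaScreen after 20 min with beads.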
HP1b binding inh = inhibitors of HP1-beta chromodomain binding to methylated histone tails | Potency, µM (series often up to 114 µM), most hits filed as inhibitors | hit rate 0.56% among 390,000 | P83916 | AID 540317 | AlphaScreen HP1-beta / biotin-H3K9me3 peptide binding; further: nearly all actives have a fitted effect of over 70% in size
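AlphaScreen: HP1-beta (50 nM) preformed 30 min with biotin-H3(1-18)K9me3 peptide (50 nM) in PBS pH 7.4, 0.01% Tween-20. Compound added for 30 min at RT, then streptavidin donor/nickel chelate acceptor beads (10 ug/mL) for 30 min.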
Of the large screens only hits and unclear results are named; the others gave an inactive call. Unless noted, the call rests on the fitted dose curve; in most records, active means well fitted inhibition curve with a large enough effect; inconclusive means small, poorly fitted or top-dose-only effect; inactive means no such curve, though single readings can be large or run the other way.

O=C(NCCc1nc2ccccc2n1Cc1c(F)cccc1Cl)c1ccco1	JMJD2A Tudor inconclusive (no result: PI5P4Ka inh, L3MBTL1 block)
Cc1cccc(C(=O)Nc2ccc(C(=O)OCc3cc(=O)n4c(C)csc4n3)cc2)c1	JMJD2A Tudor inconclusive, BAZ2B inh 79.4µM (no result: PI5P4Ka inh, L3MBTL1 block)
O=c1c(CCc2ccccc2)nc2cnc(Oc3cccc(Cl)c3)nc2n1C[C@H]1CCCO1	none (no result: JMJD2A Tudor, PI5P4Ka inh, L3MBTL1 block, BAZ2B inh, HP1b binding inh)
O=C(NNc1c(F)c(F)cc(F)c1F)c1ccc(Cl)nc1	G9a block 50µM (no result: L3MBTL1 block)
CSc1nnc(N2C(=O)C(O)=C(C(=O)c3ccco3)C2c2cccc(Cl)c2)s1 (stereo not given)	JMJD2A Tudor inconclusive, BAZ2B inh 79µM (no result: G9a block, L3MBTL1 block)
CCOC(=O)c1[nH]c2ccc(OC)cc2c1NC(=O)c1ccccc1C(=O)O	G9a block 45µM (no result: L3MBTL1 block)
CN(C)c1ccc(-c2nc(-c3cc4cc(Cl)ccc4oc3=O)cs2)cc1	none (no result: PI5P4Ka inh, L3MBTL1 block)
COC(=O)c1sc(-c2ccc(Cl)cc2)cc1NC(=O)/C=C/C(=O)O	PI5P4Ka inh inconclusive (no result: L3MBTL1 block)
CCOC(=O)c1cc(OC(=O)c2ccc(Cl)cc2)n(-c2ccccc2)n1	none (no result: PI5P4Ka inh, L3MBTL1 block)
CCC(=O)Nc1ccc(CC)cc1-c1nc2ccccc2n(CC(=O)c2ccc(OC)cc2)c1=O	none (no result: PI5P4Ka inh, L3MBTL1 block)
O=C(O)C1CCCCC1C(=O)NCCCn1ccnc1 (stereo not given)	G9a block inconclusive, BAZ2B inh 79µM (no result: PI5P4Ka inh, L3MBTL1 block)
O=C(CSc1ccccc1)N1CCCC(Nc2ccccc2)C1 (stereo not given)	JMJD2A Tudor 16µM (no result: L3MBTL1 block)
Cc1cccc(N2CCN(c3nc4ccc(C)cc4n4cnnc34)CC2C)c1 (stereo not given)	JMJD2A Tudor inconclusive, G9a block inconclusive, BAZ2B inh inconclusive (no result: PI5P4Ka inh, L3MBTL1 block)
CC1CCN(c2ccc(-c3nc(C(C)C)no3)cc2[N+](=O)[O-])CC1	none (no result: PI5P4Ka inh, L3MBTL1 block)
N#C/C(=N\Nc1ccccc1)C(=N)N1CCCCC1	BAZ2B inh inconclusive (no result: L3MBTL1 block)
COc1ccc(OC)c(C2C(C(=O)c3ccco3)=C(O)C(=O)N2Cc2cccnc2)c1 (stereo not given)	G9a block inconclusive, BAZ2B inh inconclusive (no result: L3MBTL1 block)
Cc1cc(N2C(=O)C(O)=C(C(=O)c3ccco3)C2c2cccc(Cl)c2)no1 (stereo not given)	BAZ2B inh inconclusive (no result: L3MBTL1 block)
COC(=O)C1=C(C(=O)OC)C(c2cc(Cl)ccc2O)c2sc(=O)[nH]c2S1 (stereo not given)	JMJD2A Tudor inconclusive, G9a block 7.9µM, BAZ2B inh inconclusive (no result: PI5P4Ka inh)
CCOCCc1nn2c(=O)cc(COC(=O)c3ccc(NC(=O)c4ccc(F)cc4)cc3)nc2s1	none (no result: PI5P4Ka inh, L3MBTL1 block)
CN(C)CCCN(C(=O)c1ccc(Br)s1)c1nc2cc3c(cc2s1)OCCO3	G9a block inconclusive
CC(=O)Oc1ccc(-c2csc(Nc3ccc(S(N)(=O)=O)cc3)n2)cc1	JMJD2A Tudor inconclusive
CCn1c(=O)n(CC)c2cc(N3CCCCC3)c(NC(=O)Nc3cc(Cl)ccc3OC)cc21	G9a block inconclusive, BAZ2B inh inconclusive (no result: PI5P4Ka inh, L3MBTL1 block)
COc1cc(/C=C(\C(=O)O)c2ccc(S(=O)(=O)N3CCCC3)s2)cc(OC)c1	G9a block 50µM, PI5P4Ka inh inconclusive
CC1CC(N(C(=O)c2ccc(Cl)cc2)c2ccccc2)c2ccccc2N1C(=O)c1ccco1 (stereo not given)	G9a block 45µM (no result: L3MBTL1 block)
Cc1cnc(C(=O)NC2CCSc3ccccc32)cn1 (stereo not given)	G9a block 44.7µM (no result: L3MBTL1 block)
Cc1c(Cc2ccccc2)c(=O)oc2cc(O)ccc12	none
COc1cc(C2C(C(=O)c3ccco3)=C(O)C(=O)N2Cc2cccnc2)cc(OC)c1OC (stereo not given)	JMJD2A Tudor 89µM (no result: G9a block, PI5P4Ka inh)
CC1CCCN(C(=O)COC(=O)c2cccc(NS(=O)(=O)c3ccccc3)c2)C1 (stereo not given)	none
Cn1nc(CC(=O)Nc2ccc3c(c2)OCCO3)c2ccccc2c1=O	none
O=C(O)CC(NC(=O)C12CC3CC(CC(C3)C1)C2)c1cc([N+](=O)[O-])ccc1Cl (stereo not given)	JMJD2A Tudor 56.2µM (no result: L3MBTL1 block)
CC(=O)Nc1nc(=S)ss1	G9a block inconclusive, PI5P4Ka inh -58
Oc1ccc(/C=N/Nc2ccccc2)cc1	JMJD2A Tudor 22µM, G9a block 25µM, HP1b binding inh inconclusive
O=C(CC1(O)C(=O)N(CCc2ccccc2)c2ccccc21)c1ccco1 (stereo not given)	none
COc1cccc(-c2nc(-c3ccccc3)nc(N3CCN(C)CC3)c2C#N)c1	JMJD2A Tudor 56µM, G9a block 50µM, BAZ2B inh inconclusive
CCOc1ccc(N2CC(C(=O)Nc3ccc(S(=O)(=O)N4CCCC4)cc3)CC2=O)cc1 (stereo not given)	G9a block 35µM (no result: L3MBTL1 block)
Cc1ccc2[nH]c(=O)c(CN(CCO)Cc3nnnn3Cc3ccccc3)cc2c1	JMJD2A Tudor inconclusive (no result: G9a block, PI5P4Ka inh, L3MBTL1 block, BAZ2B inh)
